gsp agonist: qHTS for Agonist of gsp, the Etiologic Mutation Responsible for Fibrous Dysplasia/McCune-Albright Syndrome: qHTS. Potency, µM (series often up to 76.9 µM), without a hit: at the top dose activation (cAMP increase), hits mostly activators. 0.13% of 340,000 active. gsp mutant cells, cAMP HTRF, 30 min; active means well fitted activation curve with a large enough effect; inconclusive means small, poorly fitted or top-dose-only effect, or another doubt; inactive means no such curve, though single readings can be large or run the other way; cell line not stated here;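 further: phosphodiesterase inhibitor Ro 20-1724 added with compounds to block cAMP breakdown; potency means the concentration at half of the fitted maximal effect; nearly all actives have a fitted effect of over 60% in size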
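Cells in DMEM/10% FBS with G418 were pretreated with compounds in DMSO plus […] (300 uM stock) for 30 min at 37C. cAMP was measured by HTRF (cAMP-d2 plus anti-cAMP antibody-K) after 30 min at room temperature.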
RXFP1 antagonist: qHTS Assay for Antagonists of the Relaxin Receptor RXFP1. activity change, negative = inhibition, % at 57.5 µM. 0.59% of 350,000 active. Relaxin receptor 1 (Homo sapiens), Q9HBX9. HEK293-RXFP1, relaxin-stimulated cAMP HTRF, 30 min; active compounds read low;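 active means activity change of -60% or lower, but not beyond a set lower limit; inconclusive means change between -60% and -40%, or beyond the set limit; inactive means change above -40%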; further: on the % scale 0 is the no-effect control and ±100 the full control effect
gsp antagonist: qHTS for Antagonists of gsp, the Etiologic Mutation Responsible for Fibrous Dysplasia/McCune-Albright Syndrome: qHTS. 0.4% of 340,000 active. gsp-mutant cells, cAMP HTRF, 30 min. Potency, µM (titrated, usually from 76.9 µM), inactives show at the highest dose activity change, negative = inhibition, actives largely listed as inhibitors. AID 624288, 2012; calls by dose curve; cell line not stated here;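 further: intracellular cAMP measured with PDE inhibitor Ro 20-1724 present during compound exposure; potency means the concentration at half of the fitted maximal effect; on the % scale 0 is the no-effect control and ±100 the full control effect; nearly all actives have a fitted effect of over 65% in size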
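Cells in G418 medium, seeded 16-24 h, 37C; buffer exchange to DPBS + 1 mM CaCl2, 0.5 mM MgCl2, 0.05% BSA; cpds in DMSO + […] (300 uM stock), 30 min 37C; HTRF cAMP detection.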
TRPV1 ag: HTS Assay for Compounds that Act as Agonists of the Vanilloid Receptor 1. TRPV1-expressing cells, Fluo-8 calcium influx, agonist mode. 0.19% of 320,000 active. Transient receptor potential cation channel subfamily V member 1 (Homo sapiens), Q8NER1. activation, % at 8.33 µM; in the data active means activation above about 80%; inconclusive means between about 30% and that limit; further: 0% is about no effect
Target sequence (Q8NER1 whole entry, looked up): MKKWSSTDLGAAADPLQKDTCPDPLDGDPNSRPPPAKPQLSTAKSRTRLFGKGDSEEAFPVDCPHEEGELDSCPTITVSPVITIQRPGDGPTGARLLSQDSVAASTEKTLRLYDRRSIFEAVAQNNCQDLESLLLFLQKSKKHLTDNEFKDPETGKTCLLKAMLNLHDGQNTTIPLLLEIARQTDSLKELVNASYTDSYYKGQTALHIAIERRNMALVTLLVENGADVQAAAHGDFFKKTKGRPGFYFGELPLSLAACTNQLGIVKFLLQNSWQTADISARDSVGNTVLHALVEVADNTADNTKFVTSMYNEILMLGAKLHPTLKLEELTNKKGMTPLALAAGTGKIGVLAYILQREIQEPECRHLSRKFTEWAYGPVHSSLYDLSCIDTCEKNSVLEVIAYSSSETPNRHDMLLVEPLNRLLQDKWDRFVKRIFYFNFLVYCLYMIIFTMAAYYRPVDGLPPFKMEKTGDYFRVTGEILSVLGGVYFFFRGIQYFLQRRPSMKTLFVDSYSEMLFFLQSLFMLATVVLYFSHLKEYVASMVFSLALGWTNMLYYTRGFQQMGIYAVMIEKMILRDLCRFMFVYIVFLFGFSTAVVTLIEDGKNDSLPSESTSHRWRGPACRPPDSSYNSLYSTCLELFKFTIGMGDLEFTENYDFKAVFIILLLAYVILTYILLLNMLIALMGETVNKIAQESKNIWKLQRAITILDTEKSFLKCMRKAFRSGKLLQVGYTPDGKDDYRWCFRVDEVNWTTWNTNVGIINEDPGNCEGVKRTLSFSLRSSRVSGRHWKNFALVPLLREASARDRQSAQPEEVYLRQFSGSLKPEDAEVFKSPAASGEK
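Fluo-8 calcium influx in TRPV1-expressing cells, kinetic read (ex 480/em 520 nm). Compound added and read 3 min for agonist activity, followed by capsaicin at EC20 final and 2 min further read for enhancement.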
TRPV1 PAM: HTS Assay for Compounds that Act as Potentiators of the Vanilloid Receptor 1; TRPV1-expressing cells, Fluo-8 calcium influx, capsaicin EC20 potentiation; potentiation, % at 8.33 µM; Transient receptor potential cation channel subfamily V member 1 (Homo sapiens), Q8NER1; 0.02% of 320,000 active; in the data active means potentiation above about 80%; inconclusive means between about 30% and that limit; further: 0% is about no effect
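Fluo-8 calcium influx in TRPV1-expressing cells, kinetic read (ex 480/em 520 nm). Compound added and read 3 min for agonist activity, followed by capsaicin at EC20 final and 2 min further read for enhancement.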
RXFP1 agonist: qHTS Assay for Agonists of the Relaxin Receptor RXFP1; 0.3% of 370,000 active; Relaxin receptor 1 (Homo sapiens), Q9HBX9; AID 2676, 2010; Potency, µM (doses to about 57.5 µM), for the others: at the highest dose activation, most hits filed as activators; HEK293T-RXFP1 cAMP TR-FRET, 30 min; response scale: percent of porcine relaxin response, buffer zero; active means well fitted activation curve with a large enough effect; inconclusive means small, poorly fitted or top-dose-only effect; further: potency means the concentration at half of the fitted maximal effect; on the % scale 0 is the no-effect control and ±100 the full control effect; nearly all actives have a fitted effect of over 60% in size
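HEK293T cells stably expressing RXFP1 were pretreated with the PDE4 inhibitor Ro 20174, exposed to compounds for 30 min at 37C, lysed, and cAMP was read by TR-FRET. Data normalized to buffer (basal) and 29 nM porcine relaxin (100%).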
Active calls of the source: *; u = inconclusive; x = not tested or not shown; [ ] = another dose, or the depositor's remark. Rows were chosen to be rich in hits. Some 1.1% of all compounds tested hit in one or more screens of this group.

SMILES	gsp agonist	RXFP1 antagonist	gsp antagonist	TRPV1 ag	TRPV1 PAM	RXFP1 agonist
Cc1[nH]cnc1-c1ccc(Cl)cc1	x	13	x	x	x	x
O=C(O)CCc1nn2c3ccccc3n(Cc3ccccc3F)c2nc1=O	-2%[15.4 µM]	1	x	-4	9	5%
Cc1[nH]c(=S)c(C#N)c(C)c1Cc1ccc(Cl)cc1Cl	-77%	u	-6%	0	1	10%
COc1cc(OC)cc(C(=O)NNC(=O)c2ccccn2)c1	-8%[15.4 µM]	-94*	-7%	-3	3	0%
O=C(c1ccco1)N1CCCC(Nc2ccc3c(c2)OCCO3)C1 (stereo not given)	0%	1	-3%	u	-25	0%
Cc1cccc(-c2nc3c(c(SCC(=O)N4CCOCC4)n2)Cc2c(CO)cnc(C)c2O3)c1	0%	-16	40µM*	-8	11	3%
O=C(COC(=O)c1cnccn1)NCc1ccccc1Cl	-10%	-2	x	x	x	x
C/C(=N\Nc1ccc2nncn2n1)c1ccc(Br)s1	-22%	0	-3%	96*	-10	0%
CS(=O)(=O)c1ccc(C(=O)Nc2ccc(N3CCCCC3)cc2)c(Cl)c1	4%[15.4 µM]	u	15%	83*	-5	-2%
CCn1c(/C=C/c2ccc(O)cc2)nc2ccccc2c1=O	7%[15.4 µM]	-71*	-20%	-1	5	-1%
O=C(NCc1ccc(F)cc1)c1ccc2c(O)c(S(=O)(=O)c3ccccc3)c(=O)[nH]c2c1	x	-3	x	x	x	1%
CN1CCN(C(=O)Nc2cccc(Cl)c2)c2cccnc21	x	5	x	x	x	23%
C=C(CN(C)C)C(=O)c1cc(C)ccc1C	u	-109*	u	x	x	x
CCCC(=O)N1CCN(c2nc(CC(C)C)c3c(c2C#N)CCC3)CC1	-5%[15.4 µM]	-14	-22%	83*	-23	0%
O=c1[nH]cnc2c1c(-c1ccccc1)cn2-c1ccccc1	6%	-75*	-15%	10	-3	0%
Cc1cccc(N2CCN(C(=O)c3cccn3-c3nnc(N4CCCCC4)s3)CC2)c1C	x	-68*	x	x	x	14%
O=C1/C(=C/c2cccnc2)SC(=S)N1Cc1ccco1	-22%	u	35µM*	x	x	x
Cc1ccc(NC(=S)NC2CCSc3ccccc32)cc1C (stereo not given)	18%	1	-6%	15	-8	0%
CC(C)(C)c1ccc(OCCNC(=O)Cc2ccc(F)cc2)cc1	5%	-17	-8%	91*	9	0%
COc1ccc(NC(=O)c2ccc3ncsc3c2)c2ccccc12	17%	4	-8%	88*	3	-1%
CC(C)OC(=O)c1c(NC(=O)C2c3ccccc3Oc3ccccc32)sc2c1CCCC2	x	4	x	x	x	22µM*
Clc1ccccc1CN(Cc1ccco1)Cc1nnnn1C1CCCC1	-6%	-32	20µM*	2	8	2%
Cc1ccc(CC#N)c(-c2c(CC#N)ccc(C)c2C)c1C	u	-13	x	x	x	x
CCOC(=O)c1cccc(NC(=O)CSc2ncc3c(n2)-c2ccc(Cl)cc2N(Cc2ccccc2)S3(=O)=O)c1	x	x	x	x	x	32µM*
COc1cc(-c2cc(OC)c3c(C)oc(C)c3c(=O)c2)ccc1OC(=O)c1cccc(Cl)c1	x	-76*	x	x	x	-2%
SMILES	gsp agonist	RXFP1 antagonist	gsp antagonist	TRPV1 ag	TRPV1 PAM	RXFP1 agonist
COc1ccc(NC(=O)CSc2nc3scc(C)c3c(=O)[nH]2)cc1	0%	-12	3%	-1	16	7%
Cc1cccc(OCC(=O)Nc2ccc(C(=O)OCc3cc(=O)n4nc(C5CC5)sc4n3)cc2)c1	x	-7	x	x	x	23%
Cc1cc(OCCSc2nnc(-c3cccs3)n2C)ccc1Cl	1%	-13	35µM*	-2	13	0%
Cc1nc(Nc2cccc(F)c2)c2oc3ccccc3c2n1	2%	-2	-10%	99*	17	19%
COc1cc(CNC(=O)CCCC(=O)c2ccccc2)cc(OC)c1OC	-10%	1	-1%	0	3	4%
CC12CC3CC(C)(C1)CC(C(=O)N1CCCC1)(C3)C2	-35%	-88*	0%	21	-6	2%
COc1ccc(-c2cc(C(F)(F)F)nc(-n3nc(C(F)(F)F)cc3C)n2)cc1	x	-32	x	x	x	4%
O=[N+]([O-])c1ccccc1N/N=C/c1cccc(O)c1O	0%	-2	9%	2	-4	0%
O=C(Nc1ccc(N2CCCC2)cc1)c1ccc([N+](=O)[O-])cc1Cl	-5%	1	2%	9	-2	0%
Cc1ccccc1NC(=O)c1sc2nc3n(c(=O)c2c1C)CCC3	x	-16	x	x	x	-4%
COc1ccc(C(=O)Nc2ccc(C3(C#N)CCCC3)cc2)cc1	-17%[15.4 µM]	-9	x	89*	-29	3%
CCN(Cc1cnn(C)c1)C(=O)c1ccc2nc(Cc3cccc(Cl)c3)oc2c1	-7%	-3	u	1	5	0%
Cc1ccc(-n2cnc3c(=O)[nH]cnc32)cc1	u	0	9%	x	x	x
CCOC(=O)c1cc(-c2ccccc2)n(CCC(=O)NCCc2cccc(C)c2)c1C	x	-31	x	x	x	-1%
CC1CCN(c2nnc(-c3ccccc3)c3ccccc23)CC1	3%[15.4 µM]	-13	u	25	-22	3%
COc1ccc(Nc2nc(C)nc3c2oc2ccccc23)c(OC)c1	-32%[15.4 µM]	29	-1%	u	-2	15%
CCCCCc1ccc(C(=O)CCCC)c(=S)[nH]1	-27%	-64*	4%	12	0	2%
Clc1ccc(NCc2nc3ccccc3n2CCOc2ccccc2)cc1	x	-61*	x	x	x	-1%

High-throughput results deposited in PubChem BioAssay by National Center for Advancing Translational Sciences (NCATS).
